Laboratory results published in PubChem BioAssay (NCI).
Compounds without any hit were thinned out: in the full panel of roughly 83,000, 20% have a hit.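 Method: cells in 96-well plates; compound added at one concentration; 48 h incubation; percent growth measured; values under 10 scored active.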 The source made the active and inactive calls.

Tests used:
Test in all cases: NCI-60 one-dose screen, 48 h (100 = growth as untreated, 0 = no growth, -100 = all killed)
Settings in all cases: 10 µM unless noted
NCI-H23 lung = system: NCI-H23 lung
NCI-H226 lung = system: NCI-H226 lung
NCI-H322M lung = system: NCI-H322M lung
HOP-62 NSCLC = system: HOP-62 NSCLC
NCI-H460 lung = system: NCI-H460 lung
HOP-92 NSCLC = system: HOP-92 NSCLC
NCI-H522 lung = system: NCI-H522 lung
A549/ATCC NSCLC = system: A549/ATCC NSCLC
786-0 renal = system: 786-0 renal
COLO 205 colon = system: COLO 205 colon
DU-145 prostate = system: DU-145 prostate
K-562 leukemia = system: K-562 leukemia
MALME-3M melanoma = system: MALME-3M melanoma
MDA-MB-231 breast = system: MDA-MB-231 breast
SF-268 CNS = system: SF-268 CNS
SF-295 CNS = system: SF-295 CNS
SF-539 CNS = system: SF-539 CNS
UACC-257 melanoma = system: UACC-257 melanoma
M14 melanoma = system: M14 melanoma

Measured: growth

C=Cc1cc[n+](CCCCCCCCCCCC)cc1
inactive: NCI-H23 lung 102% | NCI-H226 lung 103% | NCI-H322M lung 114% | HOP-62 NSCLC 111% | NCI-H460 lung 98.3% | HOP-92 NSCLC 134% | NCI-H522 lung 110% | A549/ATCC NSCLC 103% | 786-0 renal 106% | COLO 205 colon 118% | DU-145 prostate 105% | K-562 leukemia 93.8% | MALME-3M melanoma 111% | MDA-MB-231 breast 99.9% | SF-268 CNS 99.7% | SF-295 CNS 106% | SF-539 CNS 104% | UACC-257 melanoma 111% | M14 melanoma 102%

O=C(Nc1ccc2ncnc(Nc3ccc(Oc4cccc(F)c4)c(Cl)c3)c2c1)c1ccc(CN2CCOCC2)cc1
active: NCI-H522 lung 6.89% | K-562 leukemia 8.98%
inactive: NCI-H23 lung 20.1% | NCI-H226 lung 52% | NCI-H322M lung 60.7% | HOP-62 NSCLC 17.9% | NCI-H460 lung 38.8% | HOP-92 NSCLC 53.9% | A549/ATCC NSCLC 33.6% | 786-0 renal 42.2% | COLO 205 colon 40.1% | DU-145 prostate 39.6% | MALME-3M melanoma 38.9% | MDA-MB-231 breast 46.1% | SF-268 CNS 49% | SF-295 CNS 27.3% | SF-539 CNS 53.2% | UACC-257 melanoma 53.1% | M14 melanoma 14.7%

COc1ccc(-c2nc(N/N=C/c3ccco3)nc(N3CCOCC3)c2C#N)cc1
inactive: NCI-H23 lung 81% | NCI-H226 lung 84.8% | NCI-H322M lung 87.1% | HOP-62 NSCLC 68.1% | NCI-H460 lung 66.4% | HOP-92 NSCLC 49.2% | NCI-H522 lung 76.9% | A549/ATCC NSCLC 81.9% | 786-0 renal 54.7% | COLO 205 colon 85.7% | DU-145 prostate 93.2% | K-562 leukemia 87.6% | MALME-3M melanoma 59.5% | MDA-MB-231 breast 86.1% | SF-268 CNS 80.1% | SF-295 CNS 90.1% | SF-539 CNS 74.2% | UACC-257 melanoma 94.8% | M14 melanoma 85.3%

CC1(C)CCCN1CCCN1c2ccccc2Sc2ccc(Cl)cc21
inactive: NCI-H23 lung 72.5% | NCI-H226 lung 82.9% | NCI-H322M lung 74.1% | HOP-62 NSCLC 77% | NCI-H460 lung 60.8% | HOP-92 NSCLC 62.9% | NCI-H522 lung 76.6% | A549/ATCC NSCLC 83.8% | 786-0 renal 54.2% | COLO 205 colon 43.6% | DU-145 prostate 78.5% | K-562 leukemia 14.2% | MALME-3M melanoma 67.2% | MDA-MB-231 breast 45.5% | SF-268 CNS 76.3% | SF-295 CNS 68.2% | SF-539 CNS 78.2% | UACC-257 melanoma 105% | M14 melanoma 39.1%

COc1ccc(-c2nc(N/N=C/c3cccc(O)c3)nc(N3CCOCC3)c2C#N)cc1
inactive: NCI-H23 lung 99.5% | NCI-H226 lung 98.1% | NCI-H322M lung 95% | HOP-62 NSCLC 90.7% | NCI-H460 lung 83.8% | HOP-92 NSCLC 47.7% | NCI-H522 lung 79.1% | A549/ATCC NSCLC 81.7% | 786-0 renal 44.1% | COLO 205 colon 74.1% | DU-145 prostate 56% | K-562 leukemia 58.3% | MALME-3M melanoma 65.9% | MDA-MB-231 breast 74.9% | SF-268 CNS 78.8% | SF-295 CNS 69.7% | SF-539 CNS 54.5% | UACC-257 melanoma 57.9% | M14 melanoma 57.5%

O=S(=O)(c1ccccc1)N1CCCc2ccccc21
inactive: NCI-H23 lung 102% | NCI-H226 lung 104% | NCI-H322M lung 99% | HOP-62 NSCLC 94.2% | NCI-H460 lung 107% | HOP-92 NSCLC 88.5% | NCI-H522 lung 82.2% | A549/ATCC NSCLC 91.4% | 786-0 renal 102% | COLO 205 colon 112% | DU-145 prostate 112% | K-562 leukemia 97% | MALME-3M melanoma 93.6% | MDA-MB-231 breast 98.8% | SF-268 CNS 95.5% | SF-295 CNS 98.5% | SF-539 CNS 102% | UACC-257 melanoma 96.3% | M14 melanoma 102%

COC(=O)Nc1nc2ccc(C(=O)c3cccc(I)c3)cc2[nH]1
inactive: NCI-H23 lung 22.1% | NCI-H226 lung 51.4% | NCI-H322M lung 39.4% | HOP-62 NSCLC 37% | HOP-92 NSCLC 51.5% | A549/ATCC NSCLC 15.3% | 786-0 renal 27.2% | MALME-3M melanoma 31.3% | SF-268 CNS 22.4% | SF-295 CNS 12% | UACC-257 melanoma 61.4%
active: NCI-H460 lung 4.52% | NCI-H522 lung -29.2% | COLO 205 colon -29.7% | DU-145 prostate 5.95% | K-562 leukemia 6.18% | MDA-MB-231 breast -3.99% | SF-539 CNS -25.8% | M14 melanoma 1.39%

S=c1[nH]cccc1-c1nnc2n1Nc1nc3ccc(Cl)cc3cc1CS2
inactive: NCI-H23 lung 92% | NCI-H226 lung 94.9% | NCI-H322M lung 103% | HOP-62 NSCLC 108% | NCI-H460 lung 102% | HOP-92 NSCLC 107% | NCI-H522 lung 82.6% | A549/ATCC NSCLC 107% | 786-0 renal 98.8% | COLO 205 colon 122% | DU-145 prostate 117% | K-562 leukemia 97.5% | MALME-3M melanoma 110% | MDA-MB-231 breast 89.9% | SF-268 CNS 101% | SF-295 CNS 98.5% | SF-539 CNS 97.7% | UACC-257 melanoma 102% | M14 melanoma 98.6%
